The assay concerns HL-60(TB) leukemia. Description: NCI-60 one-dose screen, 48 h (100 = growth as untreated, 0 = no growth, -100 = all killed). The note with it: 10 µM unless noted.

About 83,000 compounds went through this panel and 20% of them were active in at least one assay; those are over-represented in the sample as a whole.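 Cell lines were cultured in 96-well plates, exposed to a single compound concentration, and assessed for percent growth 48 hours later.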 A number with no mark means an inactive call. The source made the active and inactive calls. How the source made its calls: active means growth percent below 10; inactive means the rest.

As to `Cn1cc(-c2ccc3ncc(-c4ccc(CC(=O)Nc5cc(C(C)(C)C)nn5C)cc4)cc3c2)cn1`, the growth is -36.7% [30 µM] (active).

Turning to `CCOC(=O)c1nn(C2CCCCO2)c2ccc(NC(=O)CN3CCCC3)cc12` (stereo not given), the growth was 97.4%.

Regarding `CCOC(=O)C1=C(C)NC(=O)NC1c1c(Cl)n(CCCl)c2ccccc12` (stereo not given), the growth was 117%.

For `COc1ccc2c(c1)nc(N)c1c3cc(C)c(C)cc3cn21`, the growth was 79.6%.

With `C/C=C/C/C=C/[C@H](C)C[C@H](O)[C@@H]1C[C@@H]2O[C@H]2/C=C/[C@H](O)[C@@H](O)/C=C/C[C@H](C)CC(=O)O1`, the growth is 76.6%.

Take `COC(OC)c1ccccc1`: the growth is 77.6%.

Take `CCOc1ccc(N2C(=O)CCSC2=S)cc1`: the growth was 99.7%.

Consider `CCOC(=O)C1C(=O)C=C(c2cnccn2)CC1c1ccc(OC)c(OC)c1` (stereo not given), for which the growth is 63.9%.

Turning to `COc1ccc(S(=O)(=O)N2CCCCC2)cc1NC(=O)c1[nH]c(C)c2c1CCCCC2=O`, the growth is -10.9% (active).

Consider `Fc1cc2[nH]ncc2c2c3c(c(-c4cn[nH]c4C(F)(F)F)nc12)C1CCC3C1` (stereo not given), for which the growth was 1.63% (active).

Turning to `NC1=Nc2cc(OCCCN3Cc4ccccc4C3)c(OCC3CC3)cc2C12CCCC2`, the growth is 62.5%.

Regarding `C#CCSc1nnnn1-c1ccccc1`, the growth was 92.7%.

In the case of `Cn1cc(/C=C2/C(=O)Nc3ccccc32)c2ccccc21`, the growth was 85.8%.

Turning to `CC(=O)Oc1ccc(C2OC(c3ccc4ccccc4c3OC(C)=O)=NN2C(C)=O)c(OC(C)=O)c1` (stereo not given), the growth is -30.7% (active).

Consider `CCC(=O)c1cc([N+](=O)[O-])c(Br)s1`, for which the growth was 34%.

With `COc1cccc2c1C(=O)c1c(O)c3c(c(O)c1C2=O)C[C@](O)(C(=O)CO)C[C@H]3O[C@@H]1C[C@@H](NC(=O)CCCN(C)C2(c3ccc(F)cc3)CC3CCC2C3)[C@H](O)[C@@H](C)O1` (stereo not given in full), the growth was 76%.

For `COc1ccc(-c2nnc(COc3ccc(C(=O)/C=C/c4ccco4)cc3)o2)cc1`, the growth is 79.7%.

For `CC(=O)N1CCN(CCNC(=O)n2cc(-c3ccncc3)c(-c3ccc(O)c(Cl)c3)n2)CC1`, the growth was 106%.

Regarding `Cc1[nH]c(C2CC(c3ccc(C(F)(F)F)c(F)c3)=NN2C)c(C)c1C(=O)NCC(F)(F)F` (stereo not given), the growth is 97.1%.

Consider `Cc1cccc(-[n+]2noc(N)n2)c1`, for which the growth is 30.8%.

Consider `Cc1oc2ccc(O)c(CN3CCCCCC3)c2c1C(=O)Nc1ccc(C(F)(F)F)cc1`, for which the growth was 83%.

As for `CC1=C[S+](c2ccccc2)c2cccc3cc4ccccc4c1c23` (stereo not given), the growth was -50.3% (active).

Take `CCCc1cc2cc(-n3nc(C)c4c3CC(C)(C)CC4=O)cc(NC3CCSCC3)c2c(=O)[nH]1`: the growth was 49.4%.

`CC(C)N1C(=O)S/C(=C2/SC(=O)N(C(C)C)C2=O)C1=O`: the growth is 98.4%.

For the molecule `Cc1ccc2cnc(N)c(C#Cc3cncc(C(=O)Nc4ccc(CN5CCN(C)CC5)c(C(F)(F)F)c4)c3)c2c1`, the growth was -59.7% (active).

In the case of `O=C1OC(c2ccccc2)(c2ccccc2)c2ccsc21`, the growth was 86.6%.

Regarding `CCN(CC)CCCC(C)Nc1cnc(C(=O)Nc2cccc3ccc(OC)nc23)cn1` (stereo not given), the growth is 72.4%.

Turning to `CC1(C)C(=NO)C(C)(C)C1=NO`, the growth was 113%.

As to `COc1ccc(-c2nn(-c3ccc(NC(=O)c4cc(C(F)(F)F)cc(C(F)(F)F)c4)cc3)cc2-c2ccncc2)cc1Cl`, the growth is 73.6%.

For `Cc1ccc(O)c(C(=O)c2ccccc2)c1`, the growth is 73.1%.

Consider `C=C1C(=O)O[C@H]2[C@H]1CC/C(COC(=O)c1cccnc1N)=C\CC[C@@]1(C)O[C@@H]21`, for which the growth was -3.64% (active).

Regarding `O=C1/C(=C\c2ccc(F)cc2)CN(C(=O)c2ccccc2)C/C1=C\c1ccc(F)cc1`, the growth was 25.6%.

For `Cn1ncc(Cl)c1-c1cc(C(=O)N[C@H](CN)Cc2ccc(F)c(F)c2)oc1Cl`, the growth is -35.6% (active).

Take `CC(=O)Nc1ccc2c(c1)C(N1CC3CCC(CC3)C1)c1ccccc1-2` (stereo not given): the growth was 52.3%.

As for `COc1ccc(C(=O)/C=C/c2ccc(/C=C/c3cc(OC)c(OC)c(OC)c3)cc2)cc1`, the growth is 21.5%.

Regarding `C[N+](C)=c1ccc2nc3c(cc(NCCCNc4cc5oc6cc(=[N+](C)C)ccc-6nc5c5ccccc45)c4ccccc43)oc-2c1`, the growth was -7.2% (active).

Regarding `Nc1cc(C(=O)O)cc(-n2c(O)c(C=C3N=c4ccccc4=N3)sc2=S)c1`, the growth is 101%.

Take `Cc1[nH]c2ccccc2c1C1=CC(=O)C=CC1=O`: the growth was 12.4%.

Take `COc1ccc(-c2c(N)n[nH]c2-c2cc3c(c(OC)c2OC)OCO3)cc1`: the growth was 63.1%.

In the case of `COc1cccc(/C=C/C(=O)c2c(C)nc3ccccc3c2/C=C/c2ccc(C)cc2)c1OC`, the growth was 36%.

With `O=C(CCc1nc2sc3c(c2c(=O)[nH]1)CCC3)NCc1cn(-c2ccccc2)nc1-c1ccccc1`, the growth was 98.7%.

Turning to `COc1ccc(-c2c(N)n[nH]c2-c2cc(OC)c(OC)c(OC)c2)cc1`, the growth was 15.3%.

In the case of `O=[N+]([O-])/C(=C/c1ccccc1)c1ccccc1`, the growth was 85.6%.

`O=C(CCCN1CCC(O)(c2ccc(Br)cc2)CC1)c1ccc(F)cc1`: the growth was 72.5%.

As for `COc1ccc(Nc2ncnc3c2sc2nc(C)cc(C)c23)cc1`, the growth was 97.9%.

Take `CCCCCCCN(CCCCCCC)C(=N)c1ccc(OC)c2ccccc12`: the growth is -66.4% (active).

As to `O=C1NN(C(=O)c2ccc(O)cc2)C(c2ccccc2)=N/C1=C\c1cn(-c2ccccc2)nc1-c1ccccc1`, the growth was 85.7%.

Turning to `CC(=O)Nc1cc(C)ccc1C`, the growth was 100%.

`Cc1n[nH]c(C)c1-c1c(C)n[nH]c1C`: the growth was -6.88% (active).

With `COc1ccc(-c2cc(-c3ccc(Cl)cc3)c(C#N)c(=O)n2Cc2ccc(C(=O)Nc3ccccc3N)cc2)cc1`, the growth was 84.7%.

For the molecule `CCN1CCN(Cc2ccc(NC(=O)Nc3nc(-c4cc(OC)c(OC)c(OC)c4)cs3)cc2C(F)(F)F)CC1`, the growth was 8.19% (active).

Regarding `C=CCO[C@H]1CO[C@H]2[C@@H]1OC[C@@H]2Oc1ccc(Nc2ccnc(Nc3ccc(O[C@H]4CO[C@H]5[C@@H]4OC[C@@H]5OCC=C)c(Cl)c3)n2)cc1Cl`, the growth was -51.4% (active).

For `COc1cc(-c2ccc(N=Nc3c(O)c(C(=O)Nc4ccccc4OC)cc4ccccc34)c(OC)c2)ccc1N=Nc1c(O)c(C(=O)Nc2ccccc2OC)cc2ccccc12`, the growth is 79.2%.

As for `Clc1nc(Cl)c2c3c(sc2n1)CCCC3`, the growth was -14.2% (active).

On to `CC(C)(C)CC(C)(C)Nc1c(-c2ccc(C(F)(F)F)cc2)nc2cnccn12`, for which the growth was 79.4%.

Regarding `O=C1/C(=C/c2ccc(Cl)cc2Cl)CN(S(=O)(=O)c2ccccc2)C/C1=C\c1ccc(Cl)cc1Cl`, the growth is 11%.

`COc1cc(/C(=C2/O[C@@H]([C@H]3COC(C)(C)O3)[C@H]3OC(C)(C)O[C@@H]23)c2ccc3ccccc3c2)cc(OC)c1OC`: the growth is 59.2%.

As for `O=S(=O)(c1ccc(NC(=S)NCc2cccnc2)cc1)N1CCCCC1`, the growth was 64.9%.

In the case of `Nc1c(C(=O)Nc2ccccn2)sc2nc3c(cc12)C(O)CCC3` (stereo not given), the growth is 9.6% (active).

As to `CCCc1n(Cc2ccc3ccccc3n2)cc[n+]1Cc1ccc2ccccc2n1`, the growth was -31.2% (active).

As for `CNC(=O)c1cc(Oc2ccc3c(c2)sc2nc(-c4ccc(N)cc4)cn23)ccn1`, the growth is 2.04% (active).

For the molecule `COc1ccc(-c2cnc(SCC(=O)Nc3ccc(-c4nc5ccccc5s4)cc3)n2-c2ccc(OC)cc2)cc1`, the growth is 106%.

As for `Cc1nc2cc(O)c(O)cc2cc1Oc1ccc(NC(=O)Nc2ccc(Cl)c(Cl)c2)cc1`, the growth was 96.8%.

As for `Brc1cccc(-c2cc(-c3ccc4nccnc4c3)[nH]n2)c1`, the growth was 14.9% [25 µM].

In the case of `CC1CN(CC(O)c2ccc(Br)cc2)CCO1` (stereo not given), the growth is 85.4%.

With `COc1nc(Nc2cccc(C(F)(F)F)c2)nc(OC)n1`, the growth is 92.7%.

For the molecule `O=S(=O)(O)c1cccc(Nc2ccc3ccccc3c2)c1`, the growth is 89.9%.

Regarding `Cc1cccc2c(=O)c3c(sc12)c(NCc1ccccc1)nc1ccccc13`, the growth is 95.5%.

On to `C=C(C)[C@@H]1CC[C@]2(C(=O)NCCCN)CC[C@]3(C)[C@H](CC[C@@H]4[C@@]5(C)CC[C@H](O)C(C)(C)[C@@H]5CC[C@]43C)[C@@H]12`, for which the growth is 1.25% [100 µM] (active).

Regarding `CCOC(=O)[C@H](CSSc1ncnc2cc[nH]c12)NC(=O)[C@@H](C)c1ccc2cc(OC)ccc2c1`, the growth was 7.65% (active).

For `C=C1C(=O)O[C@H]2[C@H]1CC/C(COC(=O)NCc1ccc(Cn3c(=O)sn(CCCC)c3=O)cc1)=C\CC[C@@]1(C)O[C@@H]21`, the growth is -33.2% (active).

Regarding `Cn1ncc2c(Nc3ccccc3Cl)nc(Cl)nc21`, the growth is 96.1%.

With `CCCCCCc1cc(N=Nc2ccc(S(=O)(=O)Nc3cc(C)nc(C)n3)cc2)c(O)cc1O`, the growth is 94.4%.

Consider `C[C@]12CC[C@H](O)CC1=CC[C@@H]1[C@@H]2CC[C@]2(C)C(c3cccnc3)=CC[C@@H]12`, for which the growth is -25% (active).

Turning to `Cc1ccc(-c2nc(N3CCN(CC(=O)Nc4ccc(Cl)c(C(F)(F)F)c4)CC3)c3ccccc3n2)cc1`, the growth was 97.6%.

`CCCCOc1nc2ccc(Cl)cc2cc1/C=C/C(=O)/C=C/c1ccc(Cl)cc1`: the growth was 61.2%.

For the molecule `O=C1c2ccccc2NC(n2sc3ccccc3c2=O)N1c1ccccc1` (stereo not given), the growth is 87.9%.

Turning to `C=CCn1c(SCC(=O)Nc2ccc(/C(C)=N/O)cc2)nnc1-c1cc(-c2ccc(S(N)(=O)=O)cc2)nc2ccccc12`, the growth was 7.74% (active).

Consider `CN[C@@H](C)C(=O)N[C@H]1CCS[C@H]2CC(C)(C)[C@@H](C(=O)N[C@H]3c4ccccc4C[C@H]3OCC#CC#CCO[C@@H]3Cc4ccccc4[C@@H]3NC(=O)[C@H]3N4C(=O)[C@@H](NC(=O)[C@H](C)NC)CCS[C@H]4CC3(C)C)N2C1=O`, for which the growth is -47.4% (active).

Take `COc1ccc(-c2cncn2-c2ccc(-c3nc4cc(OC)c(OC)c(OC)c4s3)cc2)cc1N`: the growth was 27.8%.

Source of the values: PubChem BioAssay (NCI).
